DENV2 CPE rescue = protects cells from dengue virus 2 cytopathic effect | CPE inhibition, % at 9.99 µM | DENV2-infected cells, cytopathic effect rescue, plate reader | actives 1.7% (n = 350,000); in the data active = CPE inhibition above about 20%, passing the limit was not always enough; inconclusive = no clear call, values can overlap the other calls; tested in BHK-21 cells;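 note: 0% = median of neutral control wells and 100% = median of positive control wells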
RAD52 anneal inh = blocks human RAD52 DNA annealing | P43351 | actives 0.46% (n = 360,000) | AID 651710 | recombinant RAD52 DNA annealing, FRET fluorescence | inhibition, % at 18.7 µM;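 active = every replicate showing at least 50% inhibition; inconclusive = mean inhibition at least 50% but not in every replicate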
Target sequence (P43351 whole entry, looked up): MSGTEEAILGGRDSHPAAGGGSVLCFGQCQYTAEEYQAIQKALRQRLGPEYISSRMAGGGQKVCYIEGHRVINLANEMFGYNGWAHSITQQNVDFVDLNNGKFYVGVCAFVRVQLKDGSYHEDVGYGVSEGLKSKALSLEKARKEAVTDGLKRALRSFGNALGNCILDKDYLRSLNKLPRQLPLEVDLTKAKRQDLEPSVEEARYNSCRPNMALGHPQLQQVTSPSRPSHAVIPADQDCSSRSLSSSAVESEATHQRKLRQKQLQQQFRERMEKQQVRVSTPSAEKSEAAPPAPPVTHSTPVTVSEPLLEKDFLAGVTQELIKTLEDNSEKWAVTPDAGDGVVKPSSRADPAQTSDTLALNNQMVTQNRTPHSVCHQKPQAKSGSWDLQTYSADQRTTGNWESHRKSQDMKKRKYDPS
FGF22 binding = shifts melting point of recombinant human FGF22; recombinant FGF22 thermal shift, SYPRO orange fluorescence; percent of sucrose octasulfate shift, DMSO zero; activity (Tm shift, normalised), % at 9.99 µM; actives 1.5% (n = 340,000);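 active = mean Tm shift, scaled 0 neutral to 100 positive control, at about 1.3% or above, every replicate too, limit read from the data; inconclusive = no clear call, values can overlap the other calls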
Target sequence (Q9HCT0 whole entry, looked up): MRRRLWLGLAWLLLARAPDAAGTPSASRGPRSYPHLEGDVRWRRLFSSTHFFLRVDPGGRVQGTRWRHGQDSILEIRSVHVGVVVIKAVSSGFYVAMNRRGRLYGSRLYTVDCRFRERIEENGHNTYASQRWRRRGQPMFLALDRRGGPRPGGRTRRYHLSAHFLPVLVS
ERAP1 HTS inh = blocks human ERAP1 aminopeptidase activity | inhibition, % at 10.7 µM | recombinant ERAP1, Leu-AMC fluorescence, 60 min | actives 0.15% (n = 340,000);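 active = mean replicate inhibition of at least 30%, or all replicates individually reaching that 30% level; inactive = mean below 30% and not every replicate reaching it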;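 note: 0% = neutral control wells and 100% = L-leucinethiol positive control wells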
AF4-AF9 inh = MLL-AF4/AF9 protein interaction inhibition; AlphaScreen, biotin-AF4 peptide binding to FLAG-AF9; inhibition, % at 10 µM; actives 0.47% (n = 350,000); AID 651704;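 active = every replicate reaching a set inhibition limit, whatever the replicate mean, cut at about 25% in these data; inconclusive = mean inhibition reaches that limit but some replicates miss it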;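 note: 0% = plate neutral control median and 100% = total signal loss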
The depositor's hits bear a star; u = inconclusive; x = not tested or not shown. This is a sample that favours compounds with a hit; in the whole collection about 4% have one here.

SMILES	DENV2 CPE rescue	RAD52 anneal inh	FGF22 binding	ERAP1 HTS inh	AF4-AF9 inh
COc1ccc(/C=C/C(=O)c2ccc(C(=O)/C=C/c3ccc(OC)c(OC)c3)cc2)cc1OC	1	-122	0	-3	-2
C[C@@H]1CN([C@@H](C)CO)C(=O)c2cc(C#C[C@@H](C)O)cnc2O[C@H]1CN(C)C(=O)Nc1ccc(C(F)(F)F)cc1	14	-2	0	0	-1
CCCNC(=O)N1CC2(C1)[C@H](c1ccccc1)[C@H](CO)N2C(=O)CC1CC1	23*	-3	1	2	-2
C[C@H]1CCCCO[C@H](CN(C)C(=O)Nc2ccccc2)[C@@H](C)CN([C@@H](C)CO)C(=O)c2cc(NS(=O)(=O)c3cccs3)ccc2O1	-2	14	0	0	2
Cc1noc(C)c1S(=O)(=O)N(C)C[C@H]1Oc2ccc(NC(=O)C3CCCCC3)cc2CC(=O)N([C@@H](C)CO)C[C@@H]1C	16	-14	0	0	0
Cc1ccc(NC(=O)COC(=O)CCn2c(C)csc2=O)c([N+](=O)[O-])c1	0	-7	0	-3	1
COc1ccc2c3c([nH]c2c1)[C@H](CO)N(C)CC31CN(C(=O)C2CC2)C1	45*	-11	0	3	0
CCCNC(=O)N(C)C[C@H]1Oc2cc(C#C[C@H](C)O)ccc2S(=O)(=O)N([C@H](C)CO)C[C@H]1C	42*	2	0	x	-2
O=C(CC1CC1)N1[C@@H](CO)[C@@H](c2ccccc2)C12CN(Cc1cc(F)ccc1F)C2	-10	-55	0	-15	-2
Fc1ccc(CCNC(=S)Nc2ccc(F)c(Cl)c2)cc1	-3	-10	1.9*	1	1
COc1cccc(C(O)c2nc(-c3cc(F)cc(F)c3)cs2)c1 (stereo not given)	30*	-1	0	8	-5
C[C@H](CO)N1C[C@H](C)[C@H](CN(C)Cc2ccc(Cl)c(Cl)c2)Oc2ccc(NC(=O)NC3CCCCC3)cc2C1=O	7	-4	0	0	-1
COc1cc(OC)cc(C(=O)N[C@@H](CCSC)c2nc3ccccc3[nH]2)c1	-1	1	43*	-1	5
CCOC(=O)Cc1nn(CC)c(=O)c2ccccc12	-8	-15	0	1	-1
CC(C)NC(=O)N(C)C[C@H]1Oc2ccc(NC(=O)CCC(F)(F)F)cc2C(=O)N([C@H](C)CO)C[C@H]1C	71*	10	0	0	-4
CCC(=O)N1CCCCN2[C@H](CO)[C@@H](c3ccc(-c4ccc(F)cc4)cc3)[C@@H]2C1	-12	-5	0	0	1
CCn1c2ccccc2c2cc(/C=N/NC(=O)c3ccc(O)cc3)ccc21	7	-21	1	-4	0
C#CCOCCOCCOCCNc1nc(N2CCN(C(=O)CCCCCCCCCCNC(=O)[C@@H](CCSC)n3cc(CCO)nn3)CC2)nc(N2CCN(C(=O)CCCCCCCCCCNC(=O)[C@H](CCSC)n3cc(CCO)nn3)CC2)n1	x	12	0	3	-1
CC(C)NC(=O)COC(=O)c1ccccc1C(=O)c1ccccc1	1	-75	44*	-5	-1
CCNC(=O)[C@H]1[C@H](CO)[C@H]2Cn3c(ccc(-c4cccc(OC)c4)c3=O)[C@H]2N1C(=O)NC(C)C	31*	5	0	-3	-1
CN(C)CCCN1c2ccc(O)cc2Sc2ccc(Cl)cc21	5	49	-2	3	51*
O=C(c1ccccn1)N1CC(=O)N2[C@H](CO)[C@@H](c3ccc(C#CCc4ccccc4)cc3)[C@@H]2C1	11	-8	x	2	-2
CO[C@H]1CN(C)C(=O)c2ccc(NC(=O)c3ccccc3F)cc2OC[C@@H](C)N(C(C)=O)C[C@@H]1C	3	-2	0	2	-1
CO[C@H]1CN(C)C(=O)c2ccc(NC(=O)Nc3cc(Cl)cc(Cl)c3)cc2OC[C@@H](C)NC[C@H]1C	-5	64*	0	x	x
O=C(CN1CCN(Cc2ccccc2)CC1)NNC(=O)c1ccccc1	26*	-1	0	-5	-1
SMILES	DENV2 CPE rescue	RAD52 anneal inh	FGF22 binding	ERAP1 HTS inh	AF4-AF9 inh
CCOC(=O)C1(CCOc2ccccc2)CCN(Cc2cccc(-n3cccn3)c2)CC1	4	2	0	5	6
O=[N+]([O-])c1ccccc1S(=O)(=O)N1CCc2ccccc2C1	-1	4	0	0	-2
O=C(CSc1nnc2n1CCCCC2)NCc1ccccc1	3	-5	43*	1	-41
CC(C)NC(=O)N1C[C@@H]2[C@H](c3ccccc31)[C@@H](CO)N2C(=O)c1cccnc1	7	-14	0	2	0
COc1ccccc1N1CCN(C(=O)Cn2c(=O)oc3cc(S(=O)(=O)N4CCCC4)ccc32)CC1	33*	-6	0	-5	-5
COc1ccc(CCN(C)Cc2c(O)ccc3cc(Br)ccc23)cc1OC	u	-13	-1	-3	11
Cc1ccccc1CN1CCNC(=O)C1CC(=O)O (stereo not given)	33*	-20	0	-1	-3
Cc1ccc(S(=O)(=O)N(C)C[C@H]2Oc3ccc(NC(=O)CCC(F)(F)F)cc3C(=O)N([C@H](C)CO)C[C@@H]2C)cc1	29*	6	0	-3	-1
C/C(=N\NC(=O)COc1ccc(C)cc1[N+](=O)[O-])c1cccs1	-2	1	0	-1	-1
C[C@@H]1CN([C@H](C)CO)C(=O)c2cccc(N(C)C)c2O[C@H]1CN(C)Cc1ccncc1	20*	8	0	0	-5
CC(C)NC(=O)N1CC[C@@H]2[C@H]1c1cc(-c3ccccc3)ccc1N(C)[C@H]2CO	-3	1	-1	3	0
COc1ccc(-c2ccc(C3[C@@H]4CN(C(=O)Nc5cccc(F)c5)C[C@H]3N4)cc2)cc1 (stereo not given in full)	0	84*	x	0	8
COc1ccc(S(=O)(=O)Nc2ccc3c(c2)CC(=O)N([C@@H](C)CO)C[C@@H](C)[C@H](CN(C)C(=O)NC(C)C)O3)cc1	35*	1	0	0	-4
C[C@@H]1CCCCO[C@@H](CN(C)Cc2ccncc2)[C@H](C)CN([C@H](C)CO)C(=O)c2cc(NC(=O)Nc3ccc4c(c3)OCO4)ccc2O1	-9	33	1	0	9

Source: PubChem (Broad Institute)
